Records with an inconclusive call do not appear. The source made the active and inactive calls. How the source made its calls, unless noted: active means hit-call score of the fitted dose curve at least 0.9, where 1 is the maximum; inconclusive means response in the unintended direction; inactive means score below 0.9.
Experiments:
[1] = TOX21_p53_BLA_p2_viability: Viability Assessment in the Tox21 HCT-116 p53 Agonism Beta-lactamase Assay, Phase 2 (AID 2283591);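 further: compound exposure lasted 16 h at 37 °C; actives lower the ATP signal meaning cytotoxicity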
In short: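 HCT116 p53-bla cells, 4000/well, dosed after 5 h plating (217-fold dilution of DMSO stocks) and incubated 16 h at 37C. Viability taken as cellular ATP by CellTiter-Glo luminescence after 30 min RT; signal loss marks cytotoxicity.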

[2] = molecular target: Cellular tumor antigen p53 (Homo sapiens) (UniProt P04637); test: TOX21_p53_BLA_p2_ratio: Tox21 HCT-116 p53 Agonism Beta-lactamase Assay, Ratio, Phase 2 (AID 2283592)
In short: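 Ratio endpoint: beta-lactamase cleavage of CCF4-AM, blue (460 nm) over green (530 nm). HCT116 reporter line; 16 h treatment, 37C; substrate 2 h RT.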

[3] = TOX21_p53_BLA_p3_viability: Viability Assessment in the Tox21 HCT-116 p53 Agonism Beta-lactamase Assay, Phase 3 (AID 2283593);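 further: cells exposed to compound for 16 h before reading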
In short: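 HCT116 cells, 4000/well, dosed 5 h after plating by pin transfer (217-fold dilution from DMSO stock) and incubated 16 h at 37C, 5% CO2. Viability read as ATP luminescence with CellTiter-Glo after 30 min at room temperature.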

[4] = molecular target: Cellular tumor antigen p53 (Homo sapiens) (UniProt P04637); test: TOX21_p53_BLA_p3_ratio: Tox21 HCT-116 p53 Agonism Beta-lactamase Assay, Ratio, Phase 3 (AID 2283596)
In short: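 Cells were seeded at 4000/well, rested 5 h at 37C, then dosed with DMSO compound solutions (217-fold dilution) for 16 h. CCF4-AM substrate was loaded for 2 h at room temperature, and the 460/530 nm emission ratio was fitted for gain of signal versus DMSO.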

[5] = TOX21_p53_BLA_p4_viability: Viability Assessment in the Tox21 HCT-116 p53 Agonism Beta-lactamase Assay, Phase 4 (AID 2283597);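 further: hits lower the luminescence signal meaning cytotoxicity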
In short: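 Cytotoxicity was inferred from loss of CellTiter-Glo luminescence. HCT116 cells had been dosed with compounds after 5 h plating, incubated 16 h at 37C and 5% CO2, and exposed to the CCF4-AM substrate for 2 h.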

[6] = molecular target: Cellular tumor antigen p53 (Homo sapiens) (UniProt P04637); test: TOX21_p53_BLA_p5_ratio: Tox21 HCT-116 p53 Agonism Beta-lactamase Assay, Ratio, Phase 5 (AID 2283599)
In short: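 HCT-116 p53-bla cells (4000/well) plated 5 h, dosed with compound (217-fold DMSO dilution) for 16 h at 37 C; CCF4-AM substrate 2 h at room temperature. Activity is the 460/530 nm emission ratio (405 nm excitation), fitted in gain-of-signal direction versus DMSO.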

[7] = molecular target: Cellular tumor antigen p53 (Homo sapiens) (UniProt P04637); test: TOX21_p53_BLA_p4_ratio: Tox21 HCT-116 p53 Agonism Beta-lactamase Assay, Ratio, Phase 4 (AID 2283601)
In short: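 HCT-116 p53 beta-lactamase reporter cells (4000/well) preincubated 5 h, then compound (217-fold dilution of DMSO stock) for 16 h at 37C. CCF4-AM substrate added 2 h at room temperature; 460/530 nm emission ratio fitted upward versus DMSO.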

[8] = TOX21_p53_BLA_p5_viability: Viability Assessment in the Tox21 HCT-116 p53 Agonism Beta-lactamase Assay, Phase 5 (AID 2283600)
In short: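 Luciferase-coupled ATP quantitation of cells treated for 16 h (37C, 5% CO2) with test chemicals delivered in DMSO via a 217-fold dilution; 4000 cells/well; reagent incubated 30 min at room temperature before luminescence reading.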

[9] = CCTE_Harrill_HTTr_Viability_MCF7: CCTE's 6-hour Cell Viability Assessment for the High-Throughput Transcriptomics (HTTr) Platform, in MCF-7 cells cultured in DMEM + 10% fetal bovine serum, Harrill Lab (AID 2284010; active means hit-call score of the fitted dose curve at least 0.9, where 1 is the maximum; inactive means score below 0.9)
In short: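 Propidium iodide exclusion, imaged by high-content analysis, gauged viability after a six-hour exposure across eight concentrations. Cells were MCF-7 grown in DMEM with 10% fetal bovine serum; fits run in both directions against DMSO.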

[10] = system: Thyroperoxidase (TPO), gene 54314; test: CCTE_Simmons_AUR_rTPO: CCTE's Amplex UltraRed Assay for Thyroperoxidase (TPO) Inhibition, Simmons Lab (AID 2283662);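 further: potency for loss of signal meaning inhibition of peroxidase activity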
In short: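 Cell-free peroxidase activity assay using rat thyroid gland microsomes with excess H2O2 (300 uM) and 25 uM Amplex UltraRed. Compounds tested from 5 nM to 87.5 uM; fluorescence measured after 30 min at 37C, analysed relative to DMSO baseline.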

[11] = CCTE_Simmons_CellTiterGLO_HEK293T: Viability Assessment in CCTE's Assays for Thyroperoxidase (TPO) Inhibition, Simmons Lab (AID 2283665);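 further: cells exposed to compound for 24 h before readout; actives reduce ATP signal below DMSO vehicle meaning cytotoxicity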
In short: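 Luciferase-coupled ATP content after 24 h exposure gives viability; 8-point series from 5 nM to 87.5 uM final in 0.5% DMSO. Human HEK293T cells, 1% FBS medium, three biological replicates, dichlone positive control.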

[12] = molecular target: Luciferin 4-monooxygenase (Photinus pyralis) (UniProt P08659); test: CCTE_Simmons_QuantiLum_inhib_2: CCTE's Firefly Luciferase Inhibition Assay, Simmons Lab (AID 2283767)
In short: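 Eight test concentrations, 5 nM up to 87.5 uM final, preincubated 30min at 37C in the dark with purified luciferase (0.5% DMSO final). Detection reagent (150uM D-luciferin, 147uM dATP, 75uM CoA, pH 7.8) injected per well before kinetic luminescence read; three replicates.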

[13] = CCTE_Deisenroth_DEVTOX-GLR_legacy_CellCount: (Legacy) Viability Assessment in CCTE's DevTox GLR-Endo Assay, Deisenroth Lab (AID 2284331; active means hit-call score of the fitted dose curve at least 0.9, where 1 is the maximum; inactive means score below 0.9); settings: actives raise or lower the signal
In short: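 Viability is taken from imaged nuclei counts in fixed RUES2-GLR cultures after 48 h of differentiation under two 24 h-spaced chemical exposures, 10 concentrations from 1 nM to 200 uM, gain or loss versus DMSO baseline.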

[14] = system: SRY-box transcription factor 2 (SOX2) Protein Expression, Deisenroth Lab, SOX2 (gene 6657); test: CCTE_Deisenroth_DEVTOX-GLR_Endo_SOX2: CCTE's DevTox GLR-Endo Assay Evaluation of SRY-box transcription factor 2 (SOX2) Protein Expression, Deisenroth Lab (AID 2284412)
In short: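 Endpoint is percent SOX2-positive cells (SOX2+ count/total cells) minus 0.2% DMSO control, from high-content imaging of fixed, nuclear-stained RUES2-GLR cells. Dosing twice at 24 h intervals over 48 h differentiation, 1 nM–200 uM in 10 points.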

[15] = system: SRY-box transcription factor 17 (SOX17) Protein Expression, Deisenroth Lab, SOX17 (gene 64321); test: CCTE_Deisenroth_DEVTOX-GLR_Endo_SOX17: CCTE's DevTox GLR-Endo Assay Evaluation of SRY-box transcription factor 17 (SOX17) Protein Expression, Deisenroth Lab (AID 2284413; active means hit-call score of the fitted dose curve at least 0.9, where 1 is the maximum; inactive means score below 0.9)
In short: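 Human RUES2-GLR cells carrying an inducible fluorescent reporter are differentiated in defined media for 48 h and dosed twice, 24 h apart. After fixation and nuclear staining, imaging yields SOX17+ cell percentage relative to 0.2% DMSO-treated differentiated cells.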

[16] = system: Brachyury (BRA) Protein Expression, TBXT (gene 6862); test: CCTE_Deisenroth_DEVTOX-GLR_Endo_BRA: CCTE's DevTox GLR-Endo Assay Evaluation of Brachyury (BRA) Protein Expression, Deisenroth Lab (AID 2284417; active means hit-call score of the fitted dose curve at least 0.9, where 1 is the maximum; inactive means score below 0.9)
In short: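 Read-out: BRA+ cell count divided by total cell count by high-content imaging (5 fields per well), expressed relative to 0.2% DMSO solvent control. RUES2-GLR cells dosed twice over a 48 h differentiation; concentrations 1 nM - 200 uM.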

[17] = CCTE_Deisenroth_DEVTOX-GLR_Endo_CellCount: Viability Assessment in CCTE's DevTox GLR-Endo Assay, Deisenroth Lab (AID 2284420; active means hit-call score of the fitted dose curve at least 0.9, where 1 is the maximum; inactive means score below 0.9)
In short: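 RUES2-GLR human pluripotent cells seeded 24 h, then differentiated 48 h with two chemical exposures at 24 h intervals (10-point, 1 nM - 200 uM). Fixed, nuclear-stained, imaged; nuclei counts give % change in cell count versus 0.2% DMSO.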

[18] = system: SRY-box transcription factor 17 (SOX17) Protein Expression, Deisenroth Lab, SOX17 (gene 64321); test: CCTE_Deisenroth_DEVTOX-GLR_Pluri_SOX17: CCTE's DevTox GLR-Pluri Assay Evaluation of SRY-box transcription factor 17 (SOX17) Protein Expression, Deisenroth Lab (AID 2284427)
In short: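 RUES2-GLR human pluripotent cells were seeded 24 h, then differentiated 48 h in defined media with two chemical exposures 24 h apart (10-point series, 1 nM - 200 uM). Fixed, nuclear-stained cells were imaged; %SOX17+ cells minus 0.2% DMSO control reported.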

[19] = system: Brachyury (BRA) Protein Expression, Deisenroth Lab, TBXT (gene 6862); test: CCTE_Deisenroth_DEVTOX-GLR_Pluri_BRA: CCTE's DevTox GLR-Pluri Assay Evaluation of Brachyury (BRA) Protein Expression, Deisenroth Lab (AID 2284429)
In short: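 RUES2-GLR reporter line; 48 h mesoderm differentiation; two exposures, 24 h apart; 1 nM - 200 uM, 10 points; nuclear stain, high-content imaging, 5 fields/well; endpoint = %BRA+ cells of total count minus 0.2% DMSO; n=4.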

[20] = CCTE_Deisenroth_DEVTOX-GLR_Pluri_CellCount: Viability Assessment in CCTE's DevTox GLR-Pluri Assay Evaluation of Total Cell Counts, Deisenroth Lab (AID 2284430; active means hit-call score of the fitted dose curve at least 0.9, where 1 is the maximum; inactive means score below 0.9)
In short: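 Cytotoxicity readout: fluorescent nuclei counts by high-content imaging, expressed as percent change relative to 0.2% DMSO. Human RUES2-GLR pluripotent line differentiated 48 h, dosed twice at 24-h intervals across 1 nM - 200 uM (10 points).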

[21] = CCTE_Harrill_HTTr_CellCount_MCF7: CCTE's Cell Proliferation Assessment for the High-Throughput Transcriptomics (HTTr) Platform, Harrill Lab (AID 2284012);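 further: cells exposed to compound for six hours; intended direction is loss of nuclei count meaning fewer cells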
In short: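 Cell count from high-content imaging of Hoechst-labeled nuclei serves as viability/growth readout. Chemicals were applied to MCF-7 cells in eight concentrations for six hours, with fitting in both directions relative to DMSO.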

Measured: AC50

Cellular tumor antigen p53 (Homo sapiens), sequence (P04637 whole entry, looked up): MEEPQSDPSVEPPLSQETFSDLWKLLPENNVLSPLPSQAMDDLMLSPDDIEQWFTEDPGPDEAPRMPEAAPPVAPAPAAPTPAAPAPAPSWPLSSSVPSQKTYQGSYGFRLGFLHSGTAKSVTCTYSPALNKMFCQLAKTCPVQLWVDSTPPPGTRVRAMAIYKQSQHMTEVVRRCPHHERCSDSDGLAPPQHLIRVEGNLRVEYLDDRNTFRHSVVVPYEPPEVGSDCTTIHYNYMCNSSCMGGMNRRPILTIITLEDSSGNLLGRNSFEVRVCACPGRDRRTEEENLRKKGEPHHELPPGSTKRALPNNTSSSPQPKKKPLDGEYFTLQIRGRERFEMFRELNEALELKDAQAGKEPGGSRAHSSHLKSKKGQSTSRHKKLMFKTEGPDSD
Luciferin 4-monooxygenase (Photinus pyralis), sequence (P08659 whole entry, looked up): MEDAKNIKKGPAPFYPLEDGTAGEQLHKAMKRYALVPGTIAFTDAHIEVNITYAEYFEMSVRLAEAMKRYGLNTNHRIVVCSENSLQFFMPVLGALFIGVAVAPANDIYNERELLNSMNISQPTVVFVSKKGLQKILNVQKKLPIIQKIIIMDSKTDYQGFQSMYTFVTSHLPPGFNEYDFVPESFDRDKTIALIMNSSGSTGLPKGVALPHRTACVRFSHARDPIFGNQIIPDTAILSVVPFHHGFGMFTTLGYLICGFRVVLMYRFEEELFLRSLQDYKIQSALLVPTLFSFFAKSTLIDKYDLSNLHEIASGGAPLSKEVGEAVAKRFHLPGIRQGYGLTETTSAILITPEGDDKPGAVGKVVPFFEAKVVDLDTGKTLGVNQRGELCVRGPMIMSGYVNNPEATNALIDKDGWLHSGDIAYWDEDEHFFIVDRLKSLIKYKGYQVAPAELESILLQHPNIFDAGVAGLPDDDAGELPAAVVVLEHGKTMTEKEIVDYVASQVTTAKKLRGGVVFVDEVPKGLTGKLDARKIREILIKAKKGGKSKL

NNc1ccc(C(=O)O)cc1
inactive: [1] | [2] | [3] | [4] | [5] | [6] | [7]

C[CH2][Ge]([Cl])([CH2]C)[CH2]C
inactive: [1] | [2] | [3] | [4] | [5] | [8]

C#CCN(C)Cc1ccccc1
inactive: [1] | [2] | [3] | [4] | [5] | [6] | [7] | [9]

CCN(CC)CCNC(=O)c1c(C)[nH]c(/C=C2\C(=O)Nc3ccc(F)cc32)c1C
inactive: [1] | [2] | [3] | [4] | [6] | [12]
active: [5] 17.7 µM | [7] 37.1 µM | [10] 8.81 µM | [11] 12.8 µM | [13] 1.63 µM | [14] 2.5 µM | [15] 0.616 µM | [16] 0.826 µM | [17] 1.62 µM | [18] 1.46 µM | [19] 0.264 µM | [20] 1.23 µM

C1=CCC(c2ccccc2)CC1 (stereo not given)
inactive: [1] | [2] | [3] | [4] | [5] | [6] | [7] | [9] | [21]

Cc1ccc(NC(=O)c2ccc(CN3CCN(C)CC3)cc2)cc1Nc1nccc(-c2cccnc2)n1
active: [13] 15.9 µM | [14] 25.6 µM | [15] 14.2 µM | [16] 22.7 µM | [17] 15.8 µM | [18] 47.4 µM | [19] 23.2 µM | [20] 22.4 µM
inactive: [1] | [2] | [3] | [4] | [5] | [6] | [7]

O=C(CO)[C@@H](O)[C@H](O)[C@@H](O)C(=O)O
inactive: [1] | [2] | [3] | [4] | [5] | [6] | [7]
